PubChem BioAssay (NCATS)
“And” between values parts separate entries of the source, which are not always exact repeats. Identical values can stand only once. Results filed as inconclusive are left out. The source made the active and inactive calls. Unless noted, the call rests on the fitted dose curve; in most records, active means well fitted curve in the direction sought with a large enough effect; inconclusive means small, poorly fitted or top-dose-only effect, or another doubt; inactive means no such curve, though single readings can be large; an effect the other way counts as inactive or inconclusive.

Experiments:
[1] = qHTS Assay for Lipid Storage Modulators (AID 1519; calls by dose curve; on activity change, negative = inhibition: on the % scale 0 is the no-effect control and ±100 the full control effect); conditions: Drosophila S3 cells, BODIPY lipid droplet/cell ratio, laser cytometry, cells loaded with oleic acid
Procedure, shortened: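 Cells seeded at 5,000 per well were treated with compounds over a concentration series and loaded with oleic acid (400 uM, as added). Lipid droplet fluorescence (488 nm excitation, 500-530 nm channel) was read by laser-scanning cytometry and normalized to 20 uM Triacsin C.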

[2] = qHTS for differential inhibitors of proliferation of Plasmodium falciparum line 7G8 (AID 1815); conditions: Plasmodium falciparum 7G8 proliferation inhibition; series mostly up to 28.7 µM;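 further: parasite growth measured after three days of incubation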; further: potency means the concentration at half of the fitted maximal effect;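 on activity change, negative = inhibition: plate controls were vehicle wells for no effect and reference inhibitor wells for full effect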
[3] = qHTS for differential inhibitors of proliferation of Plasmodium falciparum line W2 (AID 1883); conditions: Potency: Plasmodium falciparum W2 proliferation inhibition; series mostly up to 28.7 µM;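 further: parasites grown with compound for 72 h before lysis and staining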; further: potency means the concentration at half of the fitted maximal effect;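 on activity change, negative = inhibition: 0% = vehicle wells and -100% = control inhibitor wells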
[4] = target: DNA repair nuclease/redox regulator APEX1 (Homo sapiens) (UniProt P27695); assay: qHTS Validation Assay for Inhibitors of the Human Apurinic/apyrimidinic Endonuclease 1 (APE1) (AID 1705;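 further: TAMRA fluorescence gain over two minutes as APE1 cuts a quenched THF abasic duplex; on the % scale 0 is the no-effect control and ±100 the full control effect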); conditions: purified APE1 endonuclease activity, fluorescence, titration; series mostly up to 57.1 µM
Procedure, shortened: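 Human APE1 was preincubated with compound for 15 min at room temperature, then 50 nM (final) THF-abasic double-stranded DNA substrate bearing 5'-TAMRA and 3'-BHQ-2 was added. Incision-driven fluorescence rise (ex 525/em 598 nm) was read kinetically.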

[5] = Counterscreen for APE1 Inhibitors: Fluorescent Dye Displacement Validation Assay (AID 1707); conditions: fluorescent dye displacement from DNA; series mostly up to 57.1 µM;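 further: plate controls were ThO with dsDNA and no compound for no effect and ThO without dsDNA for full effect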
Procedure, shortened: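 ThO 250 nM + dsDNA 50 nM (THF abasic site, 5'-TAMRA), Tris-HCl pH7.5/50mM NaCl/2 mM MgCl2/0.01% Tween-20; compounds pin-transferred; ex 480/em 540 nm endpoint. Neutral = no compound; no-DNA ThO wells = negative control.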

[6] = qHTS for differential inhibitors of proliferation of Plasmodium falciparum line D10 (AID 1877); conditions: series mostly up to 28.7 µM;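 further: parasites grown with compound for 72 h before DNA staining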; further: potency means the concentration at half of the fitted maximal effect;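 on activity change, negative = inhibition: plate controls were vehicle wells for no effect and reference inhibitor wells for full effect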
[7] = qHTS for differential inhibitors of proliferation of Plasmodium falciparum line Dd2 (AID 1882); conditions: Potency: Plasmodium falciparum Dd2 proliferation inhibition; series mostly up to 28.7 µM;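 further: plate controls were DMSO vehicle for no effect and 0.29 µM artemisinin for full effect; nearly all actives have a fitted effect of over 65% in size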
Procedure, shortened: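 Dd2-infected erythrocytes (0.3% parasitemia, 2.5% hematocrit final) incubated with compound 72 h at 37 C, 5% CO2; lysed with saponin/Triton buffer containing SYBR Green I, incubated overnight in the dark, then read by fluorescence (485/535 nm). Normalized to 0.29 uM artemisinin and DMSO.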

[8] = qHTS for differential inhibitors of proliferation of Plasmodium falciparum line GB4 (AID 1816); conditions: Potency: Plasmodium falciparum GB4 proliferation inhibition; series mostly up to 28.7 µM;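 further: parasite growth measured after 72 h incubation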; further: potency means the concentration at half of the fitted maximal effect;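 on activity change, negative = inhibition: 0% = vehicle DMSO and -100% = reference inhibitor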
[9] = qHTS for differential inhibitors of proliferation of Plasmodium falciparum line 3D7 (AID 1876); further: potency means the concentration at half of the fitted maximal effect; conditions: P. falciparum 3D7 proliferation inhibition; series mostly up to 28.7 µM
[10] = target: Endonuclease 4 (Escherichia coli (strain K12)) (UniProt P0A6C1); assay: Counterscreen for APE1 Inhibitors: qHTS Validation Assay for Inhibitors of Endonuclease IV (AID 1708); further: on the % scale 0 is the no-effect control and ±100 the full control effect; conditions: E. coli endonuclease IV, DNA cleavage fluorescence; series mostly up to 57.1 µM
Procedure, shortened: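 qHTS concentration-response format; LOPAC1280 tested under APE1-screen conditions. 2 nM enzyme, 15 min compound preincubation at RT, then 50 nM TAMRA/BHQ-2 abasic substrate; kinetic fluorescence read, three reads at 60 s intervals.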

[11] = measured here: cell count channel max response
[12] = measured here: lipid channel max response

Chain of DNA repair nuclease/redox regulator APEX1 (Homo sapiens) (P27695 whole entry, looked up): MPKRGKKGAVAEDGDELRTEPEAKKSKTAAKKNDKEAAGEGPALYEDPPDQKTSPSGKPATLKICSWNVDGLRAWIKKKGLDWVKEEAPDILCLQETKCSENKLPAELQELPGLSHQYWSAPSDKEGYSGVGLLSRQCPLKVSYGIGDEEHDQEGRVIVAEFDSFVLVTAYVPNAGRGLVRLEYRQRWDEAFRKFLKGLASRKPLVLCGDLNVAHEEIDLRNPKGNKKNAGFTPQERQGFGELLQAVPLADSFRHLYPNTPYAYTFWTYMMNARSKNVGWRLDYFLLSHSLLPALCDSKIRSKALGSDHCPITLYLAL

Compound: CCNc1nc(Cl)nc(NCC)n1
- activity change, negative = inhibition ([1]; at 57.5 µM (top of the series)): 6.1% (inactive)
- max response [1, 11]: 11.4%
- max response [1, 12]: 16.8%

Compound: O=C1CC2(CCCC2)CC(=O)N1CCCCN1CCN(c2ncccn2)CC1
- activity change, negative = inhibition ([1]; at 25.7 µM (top of the series)): 0.205% (inactive)
- activity change, negative = inhibition ([1]; at 57.5 µM (top of the series)): -2.21% (inactive)
- max response [1, 11]: -26.7% and -71.1%
- max response [1, 12]: -24.8% and -67.1%
- Potency [2]: 10 µM (active)
- Potency [3]: 10 µM (active)

Compound: O=C(NC(=O)c1c(F)cccc1F)Nc1cc(Cl)c(OC(F)(F)C(F)C(F)(F)F)cc1Cl (stereo not given)
- activity change, negative = inhibition ([1]; at 57.5 µM (top of the series)): -23.4% (inactive)
- max response [1, 11]: 4.92%
- max response [1, 12]: -17.8%

Compound: CCCCCCCCC(=O)NCc1ccc(O)c(OC)c1
- activity change, negative = inhibition ([1]; at 57.5 µM (top of the series)): -0.202% (inactive) and 0.982% (inactive)
- max response [1, 11]: 1.44% and 21.8%
- max response [1, 12]: 3.12% and 22.1%
- outcome [4]: inactive
- outcome [5]: inactive
- Potency [2]: inactive
- Potency [6]: inactive
- Potency [7]: inactive

Compound: COC(=O)C1=C(C)NC(C)=C(C(=O)OC)C1c1ccccc1[N+](=O)[O-]
- activity change, negative = inhibition ([1]; at 25.7 µM (top of the series)): -3.56% (inactive)
- activity change, negative = inhibition ([1]; at 57.5 µM (top of the series)): -18.3% (inactive)
- max response [1, 11]: -12.4% and 9.66%
- max response [1, 12]: -15.8% and -7.21%
- Potency [3]: 12.6 µM (active)

Compound: Clc1ccc(CO/N=C(\Cn2ccnc2)c2ccc(Cl)cc2Cl)c(Cl)c1
- activity change, negative = inhibition ([1]; at 57.5 µM (top of the series)): 5.8% (inactive)
- max response [1, 11]: -2.06%
- max response [1, 12]: 5.32%

Compound: CNC(=O)Oc1ccc2c(c1)[C@]1(C)CCN(C)[C@@H]1N2C
- activity change, negative = inhibition ([1]; at 57.5 µM (top of the series)): 0.848% (inactive)
- max response [1, 11]: -15.1%
- max response [1, 12]: -15.5%
- Potency [2]: 5.01 µM (active)
- Potency [8]: 3.98 µM (active)
- Potency [9]: 4.47 µM (active)
- Potency [6]: 4.47 µM (active)
- Potency [3]: 7.08 µM (active)

Compound: NC(=O)CN1CCCC1=O
- activity change, negative = inhibition ([1]; at 25.7 µM (top of the series)): -1.06% (inactive)
- activity change, negative = inhibition ([1]; at 57.5 µM (top of the series)): 8.11% (inactive)
- max response [1, 11]: -2.61% and 10.4%
- max response [1, 12]: -4.04% and 22.9%
- outcome [4]: inactive
- outcome [5]: inactive
- outcome [10]: inactive
- Potency [2]: inactive
- Potency [8]: inactive
- Potency [9]: inactive
- Potency [6]: inactive
- Potency [7]: inactive
- Potency [3]: inactive

Compound: C[C@H](N)[C@H](O)c1ccc(O)c(O)c1
- activity change, negative = inhibition ([1]; at 25.7 µM (top of the series)): -2.9% (inactive)
- max response [1, 11]: -12%
- max response [1, 12]: -13.5%

Compound: Clc1ccc(C(OCCN2CCCCC2)c2ccccc2)cc1 (stereo not given)
- activity change, negative = inhibition ([1]; at 57.5 µM (top of the series)): 10.4% (inactive)
- max response [1, 11]: 15.5%
- max response [1, 12]: 25.9%

Compound: CC[n+]1c(-c2ccccc2)c2cc(N)ccc2c2ccc(N)cc21
- activity change, negative = inhibition ([1]; at 57.5 µM (top of the series)): 1.12% (inactive)
- max response [1, 11]: 2.87%
- max response [1, 12]: 6.23%

Compound: O=C(O)c1nn(Cc2ccc(Cl)cc2Cl)c2ccccc12
- activity change, negative = inhibition ([1]; at 57.5 µM (top of the series)): -2.04% (inactive)
- max response [1, 11]: 45.4%
- max response [1, 12]: 43.5%
- outcome [4]: inactive
- outcome [5]: inactive
- outcome [10]: inactive
- Potency [2]: inactive
- Potency [8]: inactive
- Potency [9]: inactive
- Potency [6]: inactive
- Potency [7]: inactive
- Potency [3]: inactive

Compound: COC(=O)C1=CCCN(C)C1
- activity change, negative = inhibition ([1]; at 25.7 µM (top of the series)): 0.438% (inactive)
- activity change, negative = inhibition ([1]; at 57.5 µM (top of the series)): 7.06% (inactive) and -4.88% (inactive)
- max response [1, 11]: 20.3% and 3.22% and -69.9%
- max response [1, 12]: 21.3% and 16.2% and -73.3%
- outcome [4]: inactive
- outcome [5]: inactive
- outcome [10]: inactive
- Potency [2]: inactive
- Potency [8]: inactive
- Potency [9]: inactive
- Potency [6]: inactive
- Potency [7]: inactive

Compound: NC(N)=NC(=O)c1nc(Cl)c(N)nc1N
- activity change, negative = inhibition ([1]; at 25.7 µM (top of the series)): -0.295% (inactive)
- activity change, negative = inhibition ([1]; at 57.5 µM (top of the series)): -0.935% (inactive) and 5.62% (inactive)
- max response [1, 11]: 12.3% and 6.32% and 9.51%
- max response [1, 12]: 15.3% and 5.93% and 17.9%
- Potency [8]: 12.6 µM (active)
- Potency [9]: 11.2 µM (active)
- Potency [6]: 8.91 µM (active)
- Potency [3]: 8.91 µM (active)
